Screening results: PubChem, National Center for Advancing Translational Sciences (NCATS)
WRN inhibitor – blocks human WRN helicase. WRN helicase unwinding, fluorescent forked duplex, kinetic. 360,000 compounds, 0.46% hits. Q14191. Potency, µM (series often up to 114 µM), for inactives: at the top dose activity change, negative = inhibition, hits mostly inhibitors; note: % is set by controls: 0 for no effect and ±100 for the full control effect; nearly all actives have a fitted effect of over 55% in size
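Enzyme (20 nM final) and test compound sit together 15 min at room temperature before substrate addition. Substrate is a single-forked duplex oligonucleotide (100 nM) labelled with fluorophore and quencher, with 2 mM ATP; helicase unwinding raises red fluorescence, read kinetically.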
Pol iota inh – DNA polymerase iota (human) inhibition; Pol iota fluorescent replication assay, 10 min; Potency, µM (highest dose often 115 µM), inactives show top-dose activity, negative = inhibition, hits mostly inhibitors; 390,000 compounds, 1% hits; AID 588590
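Pol iota at 10 nM preincubated 15 min with compounds at room temperature; reaction started with fluorescent substrate, 50 nM final. Fluorescence read kinetically at 0 and 10 min; buffer-only wells as negative control.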
POLK inh – blocks human DNA polymerase kappa activity; Q9UBT6; purified Pol kappa, fluorescent DNA synthesis assay, 10 min; Potency, µM (doses to about 107 µM), for the others: at the top dose activity, negative = inhibition, usual class: inhibitors; 400,000 compounds, 0.53% hits; AID 588579; note: % is set by controls: 0 for no effect and ±100 for the full control effect
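Activity was followed as the change in fluorescence between reads at 0 and 10 min after starting the reaction with 50 nM substrate. Beforehand, 10 nM polymerase had been preincubated with compound for 15 min at room temperature.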
Pol beta inh – blocks human DNA polymerase beta activity; 340,000 compounds, 1.3% hits; Potency, µM (top dose mostly 114 µM), inactives show top-dose activity change, negative = inhibition, usual class: inhibitors; P06746; Pol beta primer extension/strand displacement, fluorescence kinetic; note: % is set by controls: 0 for no effect and ±100 for the full control effect
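Homogeneous kinetic assay of primer extension and strand displacement by 10 nM Pol beta, preincubated 15 min at room temperature with compound before 50 nM substrate (final) was added. Read at 0 and 10 min; four-parameter Hill fit.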
Pol eta inh – DNA polymerase eta (human) inhibition. AID 588591. 390,000 compounds, 1.2% hits. Potency, µM (highest dose often 114 µM), for the others: at the top dose activity change, negative = inhibition, hits mostly inhibitors. recombinant Pol eta, fluorescent DNA replication assay; note: % is set by controls: 0 for no effect and ±100 for the full control effect
Target sequence (Q9Y253 whole entry, looked up): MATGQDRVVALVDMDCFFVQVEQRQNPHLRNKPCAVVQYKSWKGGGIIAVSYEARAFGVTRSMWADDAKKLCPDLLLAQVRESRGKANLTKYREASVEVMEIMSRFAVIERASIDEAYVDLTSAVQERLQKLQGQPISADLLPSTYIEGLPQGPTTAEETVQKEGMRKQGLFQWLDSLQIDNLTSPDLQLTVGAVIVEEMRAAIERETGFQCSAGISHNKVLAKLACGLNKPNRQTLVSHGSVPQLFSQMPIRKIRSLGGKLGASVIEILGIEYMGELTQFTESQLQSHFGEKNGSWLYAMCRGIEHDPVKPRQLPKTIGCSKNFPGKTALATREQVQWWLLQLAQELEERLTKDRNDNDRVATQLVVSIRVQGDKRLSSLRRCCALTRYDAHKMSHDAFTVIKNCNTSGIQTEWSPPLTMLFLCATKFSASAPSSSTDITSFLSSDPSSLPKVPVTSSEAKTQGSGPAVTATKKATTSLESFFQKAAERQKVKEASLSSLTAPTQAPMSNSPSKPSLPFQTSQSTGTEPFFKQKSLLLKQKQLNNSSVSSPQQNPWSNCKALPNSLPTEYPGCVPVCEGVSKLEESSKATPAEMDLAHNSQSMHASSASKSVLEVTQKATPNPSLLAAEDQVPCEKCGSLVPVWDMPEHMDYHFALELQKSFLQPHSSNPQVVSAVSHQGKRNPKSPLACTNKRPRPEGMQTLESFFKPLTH
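Fluorescent replication assay: 50 nM final substrate added after a 15 min room-temperature compound preincubation with 10 nM enzyme. Signal taken at 0 min and again at 10 min.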
FEN1 inhibitor – human FEN1 inhibition; P39748; Potency, µM (top dose mostly 114 µM), for inactives: at the top dose activity change, negative = inhibition, most hits filed as inhibitors; 390,000 compounds, 0.35% hits; AID 588795; Recombinant FEN1 flap cleavage, fluorescence, 15 min; note: % is set by controls: 0 for no effect and ±100 for the full control effect; nearly all actives have a fitted effect of over 65% in size
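FEN1 at 10 nM, compound pretreatment for 15 min (room temperature), 50 nM final substrate to initiate; endpoint reads at 0 and 15 min; DMSO-only plates used as vehicle background.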
The depositor's hits bear a star; ? = inconclusive; . = not tested or not shown; ! = not active in a repeat; [ ] = dose if it differs, or a comment. Compounds with a hit are over-represented: about 2.4% of the library has one in this group of screens. Calls come from the whole dose curve; as a rule, active = well fitted curve in the direction sought with a large enough effect; inconclusive = small, poorly fitted or top-dose-only effect, or another doubt; inactive = no such curve, though single readings can be large; an effect the other way counts as inactive or inconclusive. Potency is the fitted concentration of half-maximal effect.

SMILES | WRN inhibitor | Pol iota inh | POLK inh | Pol beta inh | Pol eta inh | FEN1 inhibitor
N#Cc1ccsc1NC(=O)CSc1nnnn1-c1ccc(O)cc1 | ? | ? | 0% | ? | 50µM* | -23%
CCN(CC)C(=O)CC(c1cc(OC)c(OC)c(OC)c1)c1c(OC)cc(OC)c2ccc(=O)oc12 (stereo unspecified) | -6% | -24% | -10% | 5% | -2% | -11%
Cc1ccc(CNC(=O)c2ccc(N3Cc4ccccc4Oc4ncccc43)s2)cc1 | . | -3% | -16% | 16% | . | -19%
Cc1cccc(N2C(=O)CSC2c2cccnc2)c1 (stereo unspecified) | -14% | 1% | -9% | 100µM* | 0% | 1%
CC(=O)Nc1c(C)nn(-c2ccccc2)c1N1CCC(C(=O)NCc2cccc(Cl)c2)CC1 | . | 30% | -4%[60.1 µM] | 3% | -7% | -8%
NC(CO)(CO)CO | . | . | 14%[60.1 µM] | . | . | .
CC1=C(C#N)c2nc(N)c(C#N)c(C)c2/C1=C\c1ccc(C)cc1 | . | . | . | 5% | . | .
COc1ccc(C)cc1NC(=O)COc1cc(=O)n(C)c2ccccc12 | . | 15% | 4% | 25% | -15% | -15%
O=C(CN(c1ccccc1)S(=O)(=O)c1ccccc1)NCCSCc1ccco1 | -12%[11.6 µM] | ? | 79µM* | 56µM* | ? | -19%
O=C(/C=C/c1ccc(O)c([N+](=O)[O-])c1)c1ccc2ccccc2c1 | ? | ? | -4% | ? | 22µM* | ?
COc1ccc2c(C)c(CCC(=O)NCCc3ccc(Cl)cc3)c(=O)oc2c1 | . | -27% | 12% | -12% | 0% | -18%
N#C/C(=C\c1ccco1)c1nc2ccccc2s1 | 8% | 110% | -6% | 2% | -19% | 12%
COc1ccc(NC(=O)C2CCCN(S(=O)(=O)c3ccc4c(c3)CCCN4C(C)=O)C2)cc1 (stereo unspecified) | -3% | 79µM*! | -16% | 4% | 19% | 14%
COc1cccc(/C=N/Nc2nc(Nc3ccc([N+](=O)[O-])cc3)nc(N3CCCC3)n2)c1O | 50µM* | ? | 14µM* | ? | 22µM* | -25%
C=CCC1=C/C(=C\c2c(N)n3nc(CC(=O)N4CCCC4)sc3nc2=O)C=C(OC)C1=O | 2% | 18% | -8% | 8% | 11% | 17%
COc1ccc(-c2nc3ccc(NC(C)=O)cc3c(=O)n2Cc2cccc(Cl)c2)cc1COc1ccc(NC(C)=O)cc1 | . | ? | ? | . | . | 79µM*
C/C=C(\C)C(=O)NCCN1C2=NC[C@@H](Cc3ccccc3)N2C[C@H]1Cc1ccc(O)cc1 | -3%[11.6 µM] | 71µM* | -24% | -25% | -14% | -2%
COc1ccc(C(=O)CCC(=O)Nc2cc(Cl)c(O)c(Cl)c2)cc1 | -21% | 45µM* | ? | 28µM* | 22µM* | -16%
CC1=NN(c2cccc(Cl)c2)C(=O)C1 | -19%[57.1 µM] | 3.5µM* | -20% | 1% | -16% | 5%
COc1ccc(CC(=O)NCc2ccc3c(c2)CCN3C(=O)c2ccc(C)cc2)cc1OC | . | 4% | -5%[60.1 µM] | -1% | 2% | -2%
COc1ccc(OC)c(-n2c(=O)[nH]c3cc(C(=O)NCCc4ccc(OC)c(OC)c4)ccc3c2=O)c1 | . | 7% | -3% | -10% | -18% | -8%
O=C(O)c1cccc(Cn2c(Cl)c(/C=N/NC(=O)c3cc4ccccc4cc3O)sc2=O)c1 | 40µM* | 8.9µM* | 32µM* | 11µM* | 6.3µM* | 18µM*
COc1cc(C=C(C#N)C(=O)c2ccccc2)cc(OC)c1OC | -1%[57.1 µM] | . | . | . | . | .
COc1ccccc1N1CC(C(=O)Nc2ccc(S(=O)(=O)N3CCCC3)cc2)CC1=O (stereo unspecified) | 2% | ? | -2% | . | -6% | -7%
CCCS(=O)(=O)N1CCN(S(=O)(=O)c2ccccc2[N+](=O)[O-])CC1 | 5% | 24% | 5% | 3% | 0% | -1%
SMILES | WRN inhibitor | Pol iota inh | POLK inh | Pol beta inh | Pol eta inh | FEN1 inhibitor
COc1ccc2c([N+](=O)[O-])c(N3CCOCC3)[nH]c2c1 | -7% | . | . | . | -7% | .
CC(C)(C)n1ncc2c(=O)n(Cc3ccccc3Cl)cnc21 | . | 2% | 1% | . | . | 9%
Cc1cccc(C)c1NC(=O)Cn1c(SCC(=O)NCc2ccccc2)nc2ccccc21 | . | -24% | -3%[60.1 µM] | -10% | -1% | 0%
CCOC(=O)CCNC(=O)N1CCN(S(=O)(=O)c2ccc3c(ccn3C)c2)CC1 | . | 16% | -5%[60.1 µM] | 8% | -4% | -2%
O=C1ON=C(c2ccccc2)/C1=C/c1ccc(OS(=O)(=O)c2ccccc2)cc1 | ? | -3% | -29% | -9% | ? | -2%
Nc1ncc(S(=O)(=O)NCc2ccccc2)cn1 | . | 6% | -12%[60.1 µM] | 36% | -13% | -5%
COc1ccccc1N1CCN(C(=O)c2ccc3nc(-c4ccco4)c(-c4ccco4)nc3c2)CC1 | -19% | ? | -28% | 28µM* | -17% | -20%
CCCCn1c(=O)nc2n(-c3ccc(F)cc3)c3ccccc3cc-2c1=O | . | -17% | 2% | -2% | -17% | 0%
COc1cc(/C=N/NC(=O)c2ccc(COc3ccccc3Cl)o2)cc(Br)c1O | -32% | ? | -29% | 28µM* | ? | -22%
COc1ccc(Nc2nc(N3CCCC3)nc3ccccc23)c(OC)c1 | ? | ? | -21% | 20µM* | -18% | 50µM*
O=C(O)COc1ccccc1/C=C1\SC(=Nc2ccc(F)cc2)N(c2ccc(F)cc2)C1=O | 0%[11.6 µM] | 15% | 5% | -5% | 56µM* | -34%
Cc1ccc2c(CC(=O)Nc3sccc3C(N)=O)coc2c1 | -9%[57.1 µM] | 79µM* | -29% | 2% | ? | ?
COC(=O)/C=C1\SC(=NC(=O)c2cccc([N+](=O)[O-])c2)NC1=O | -16% | ? | -11% | 21% | ? | 6%
O=C(CCN1CCCCC1)c1ccc2c(c1)OCCO2 | -11% | ? | 3% | 38% | -5% | -4%
O=C(Nc1cccc(S(=O)(=O)Nc2ccccc2F)c1)c1ccc2ccccc2n1 | -23% | ? | -11% | 4% | -4% | ?
CN(Cc1ccco1)C(=O)CSc1nn2c(=O)c(C(C)(C)C)nnc2s1 | -11%[11.6 µM] | ? | -24% | . | 79µM* | 10%
N#C/C(=C\c1ccc(OCc2ccc(C(=O)O)cc2)cc1)C(=O)N1CCOCC1 | -25% | ? | -28% | 13% | 28µM* | 17%
CCOC(=O)c1cccc(NC(=O)NC2COc3ccccc3C2)c1 (stereo unspecified) | . | 15% | -5%[60.1 µM] | 0% | 6% | -2%
